Measurements reported in PubChem BioAssay (NCI).
This is part of a sample that, as a whole, favours compounds with a hit. Of some 83,000 tested, about 20% had one in any assay.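 The test compound was applied at a single concentration to cells in 96-well plates for 48 hours, and percent growth was recorded.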 Active and inactive are the calls of the source. Rule for the calls: active = growth percent below 10; inactive = the rest.

What was measured:
Assay in all cases: NCI-60 one-dose screen, 48 h (100 = growth as untreated, 0 = no growth, -100 = all killed)
Settings in all cases: 10 µM unless noted
NCI-H23 lung = system: NCI-H23 lung
NCI-H226 lung = system: NCI-H226 lung
NCI-H322M lung = system: NCI-H322M lung
HOP-62 NSCLC = system: HOP-62 NSCLC
NCI-H460 lung = system: NCI-H460 lung
HOP-92 NSCLC = system: HOP-92 NSCLC
A549/ATCC NSCLC = system: A549/ATCC NSCLC
786-0 renal = system: 786-0 renal
COLO 205 colon = system: COLO 205 colon

Measured: growth

CCOC(=O)OCC(=O)[C@@]1(O)CC[C@H]2[C@@H]3CCC4=CC(=O)CC[C@]4(C)[C@H]3[C@@H](O)C[C@@]21C
inactive: NCI-H23 lung 111% | NCI-H226 lung 70.1% | NCI-H322M lung 99.2% | HOP-62 NSCLC 98.5% | NCI-H460 lung 102% | HOP-92 NSCLC 72.5% | A549/ATCC NSCLC 74.2% | 786-0 renal 108% | COLO 205 colon 104%

C(#Cc1ccccc1C#Cc1ccccn1)c1ccc(OCCCCCCOc2ccc(C#Cc3ccccc3C#Cc3ccccn3)cc2)cc1
active: HOP-92 NSCLC 9.48%
inactive: NCI-H23 lung 57.3% | NCI-H226 lung 67.3% | NCI-H322M lung 67.8% | HOP-62 NSCLC 38.2% | NCI-H460 lung 19.9% | A549/ATCC NSCLC 25.3% | 786-0 renal 29.3% | COLO 205 colon 120%

NS(=O)(=O)c1ccc(N2CC(c3nc4ccccc4[nH]3)CC2=O)cc1 (stereo not drawn)
inactive: NCI-H23 lung 90.3% | NCI-H226 lung 97.1% | NCI-H322M lung 88.9% | HOP-62 NSCLC 85.4% | NCI-H460 lung 100% | HOP-92 NSCLC 100% | A549/ATCC NSCLC 99.5% | 786-0 renal 102% | COLO 205 colon 101%

Cc1ccc(-c2c3c(N)nc(-c4ccncc4)nc3nc3c2c(C)nn3-c2ccccc2)cc1
active: HOP-92 NSCLC -7.02%
inactive: NCI-H23 lung 56.4% | NCI-H226 lung 44.9% | NCI-H322M lung 70.3% | HOP-62 NSCLC 15.5% | NCI-H460 lung 28.5% | A549/ATCC NSCLC 17.8% | 786-0 renal 80.8% | COLO 205 colon 18.1%

COc1cc(NC(C)CCCN)c2nc(C)ccc2c1Oc1ccc(F)cc1 (stereo not drawn)
inactive: NCI-H23 lung 84.8% | NCI-H226 lung 84.9% | NCI-H322M lung 37.4% | HOP-62 NSCLC 85.8% | NCI-H460 lung 73.8% | HOP-92 NSCLC 50.3% | A549/ATCC NSCLC 90% | 786-0 renal 65.9%
active: COLO 205 colon -45.1%

c1ccc2nc(Cn3c[n+](Cc4ccc5ccccc5n4)c4ccccc43)ccc2c1
inactive: NCI-H23 lung 32% | NCI-H226 lung 37.1% | NCI-H322M lung 78.1% | HOP-62 NSCLC 53.8% | NCI-H460 lung 32.4% | A549/ATCC NSCLC 54% | 786-0 renal 66.7%
active: HOP-92 NSCLC -8.16% | COLO 205 colon 6.96%

CCCCCCCCCCOC(C)=O
inactive: NCI-H23 lung 113% | NCI-H226 lung 98.6% | NCI-H322M lung 107% | HOP-62 NSCLC 108% | NCI-H460 lung 110% | HOP-92 NSCLC 89.3% | A549/ATCC NSCLC 106% | 786-0 renal 114% | COLO 205 colon 116%
